High-throughput results: PubChem BioAssay, several laboratories
This is a sample that favours compounds with a hit; in the whole collection about 4.7% have one here.
SKKanGAS inh: inhibitors of SKKanGAS S. pyogenes growth in kanamycin (SK-promoter or general growth effect); BacTiter-Glo, 6 h; inhibition, % at 7.5 µM; 300,000 tested, 1.3% active;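 active means mean replicate score, as percent of positive control median, at least 50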;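 further: strain carries kanamycin resistance gene driven by streptokinase promoter and grows in 40 µg/ml kanamycin; loss of luminescence reflects streptokinase promoter inhibition or plain growth inhibition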
tim23-1 inh: inhibits growth of tim23-1 mutant yeast; 330,000 tested, 1.3% active; AID 463212; inhibition, % at 20 µM; S. cerevisiae tim23-1 growth, BacTiter-Glo luminescence, 24 h;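 active means growth inhibition of the mutant yeast at or above 50%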;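 further: temperature-sensitive mutant grown at 25 °C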
tim10-1 inh: tim10-1 yeast growth inhibition; S. cerevisiae tim10-1 ts strain growth, BacTiter-Glo, 24 h; inhibition, % at 20 µM; 330,000 tested, 2.2% active;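 active means inhibition of at least 40%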;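 further: mutant grown at 25 °C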
PfHsp90 yeast 2: inhibits growth of yeast expressing Plasmodium falciparum Hsp90 | S. cerevisiae expressing PfHsp90, BacTiter-Glo ATP, 48 h; yeast lacking PDR1 and PDR3 efflux regulators | inhibition, % at 9.4 µM | 310,000 tested, 0.32% active | AID 504621;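 active means every replicate shows inhibition above about 80%, whatever the replicate mean, limit read from the data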
EBI2 antag: EBI2 (human) antagonism. EBI2 beta-arrestin recruitment, luminescence, 7a,25-OHC stimulated. inhibition, % at 5 µM. 360,000 tested, 0.81% active. AID 651636; in the data active means inhibition above about 38%;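 further: enzyme fragment complementation signal reports receptor beta-arrestin coupling in cells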
Target sequence (P32249 whole entry, looked up, the tested form may be a part): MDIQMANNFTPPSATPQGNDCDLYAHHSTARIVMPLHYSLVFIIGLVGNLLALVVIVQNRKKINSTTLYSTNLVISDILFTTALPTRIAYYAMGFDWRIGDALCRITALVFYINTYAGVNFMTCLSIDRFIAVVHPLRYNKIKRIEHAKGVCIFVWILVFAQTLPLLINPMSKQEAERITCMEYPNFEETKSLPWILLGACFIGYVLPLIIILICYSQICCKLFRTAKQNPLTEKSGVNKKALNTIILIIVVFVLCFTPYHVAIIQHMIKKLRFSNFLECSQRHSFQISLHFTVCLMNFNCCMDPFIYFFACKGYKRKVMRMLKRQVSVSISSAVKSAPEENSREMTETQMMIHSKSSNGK
TIM10 inh: inhibits growth of TIM10 yeast strain; S. cerevisiae TIM10 strain growth, BacTiter-Glo luminescence, 24 h; 330,000 tested, 1.4% active; inhibition, % at 10 µM;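 active means inhibition of 40% or more at the single tested concentration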;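 further: wild-type TIM10 isogenic control strain grown at permissive 25 °C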
TIM10 conf: confirmation of TIM10 yeast growth inhibitors; shares compounds with TIM10 inh; S. cerevisiae tim10 strain growth, BacTiter-Glo luminescence, 24 h; inhibition, % at 10 µM; 4,600 tested, 63% active;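 active means inhibition of yeast growth at or above a set limit in either of two replicates at 10 µM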; further: this counterscreen used the strain with wild-type TIM10
Numbers stand for hits.

Results for COc1ccc(N2C(=O)CC(N3CCN(c4cccc(Cl)c4)CC3)C2=O)cc1 (configuration not stated) ?
SKKanGAS inh: inactive; tim23-1 inh: inactive; tim10-1 inh: inactive; PfHsp90 yeast 2: inactive; EBI2 antag: inactive; TIM10 inh: inactive

What do the screens show for `N#CC(Cc1ccccc1OC(F)F)c1nc2ccccc2[nH]1` (configuration not stated)?
SKKanGAS inh: inactive; tim23-1 inh: inactive; tim10-1 inh: inactive; PfHsp90 yeast 2: inactive; EBI2 antag: inactive; TIM10 inh: inactive

Results for O=C(CSc1ncn(-c2ccccc2)n1)c1cccs1 ?
SKKanGAS inh: inactive; tim23-1 inh: inactive; tim10-1 inh: inactive; PfHsp90 yeast 2: inactive; EBI2 antag: inactive; TIM10 inh: 48; TIM10 conf: inactive

Results for CCOC(=O)C1=C(N)Oc2ccc3ccccc3c2C1c1cccnc1 (configuration not stated) ?
SKKanGAS inh: inactive; tim23-1 inh: inactive; tim10-1 inh: inactive; PfHsp90 yeast 2: inactive; EBI2 antag: inactive; TIM10 inh: 46; TIM10 conf: inactive

What do the screens show for `Cc1cc(-c2ccccc2)nc(N/N=C/c2ccco2)n1`?
SKKanGAS inh: inactive; tim23-1 inh: inactive; tim10-1 inh: inactive; EBI2 antag: inactive; TIM10 inh: 45.4; TIM10 conf: 36.6

What do the screens show for `O=S(=O)(c1ccc(SCCOc2ccc(Br)cc2)nc1)N1CCCC1`?
tim23-1 inh: inactive; tim10-1 inh: inactive; PfHsp90 yeast 2: inactive; EBI2 antag: inactive; TIM10 inh: inactive

What do the screens show for `CCN(CC)CCN(C(=O)c1ccc2c(c1)CCCC2)c1nc2c(C)cccc2s1`?
SKKanGAS inh: inactive; tim23-1 inh: inactive; tim10-1 inh: inactive; PfHsp90 yeast 2: inactive; EBI2 antag: inactive; TIM10 inh: 40; TIM10 conf: inactive

Results for CN(c1ccccc1)C(c1ccc(F)cc1)c1nnnn1C1CCCC1 (configuration not stated) ?
SKKanGAS inh: inactive; tim23-1 inh: inactive; tim10-1 inh: inactive; EBI2 antag: inactive; TIM10 inh: 45; TIM10 conf: 31

What do the screens show for `Cn1c(=O)c(C(=O)c2ccc(S(C)(=O)=O)c(Cl)c2Cl)c(O)c2ccccc21`?
SKKanGAS inh: inactive; tim23-1 inh: inactive; tim10-1 inh: inactive; PfHsp90 yeast 2: inactive; EBI2 antag: inactive; TIM10 inh: inactive

What do the screens show for `CCOC(=O)C1CCCN(C(=O)c2cccs2)CC1` (configuration not stated)?
EBI2 antag: inactive

What do the screens show for `CC(C)CNC(=O)c1oc2ccccc2c1COc1ccccc1`?
SKKanGAS inh: inactive; tim23-1 inh: inactive; tim10-1 inh: inactive; PfHsp90 yeast 2: inactive; EBI2 antag: inactive; TIM10 inh: inactive

Results for Cc1ccc(NC(=O)NC2CCCCCCC2)cc1C ?
tim23-1 inh: inactive; tim10-1 inh: inactive; PfHsp90 yeast 2: inactive; EBI2 antag: inactive; TIM10 inh: inactive

How did COc1ccc(-c2cn3cc(C)ccc3n2)cc1F do in these assays?
SKKanGAS inh: inactive; tim23-1 inh: inactive; tim10-1 inh: inactive; PfHsp90 yeast 2: inactive; EBI2 antag: inactive; TIM10 inh: 61; TIM10 conf: 57

What do the screens show for `Cc1cc(N)n2ncc(-c3ccccc3)c2n1`?
SKKanGAS inh: inactive; tim23-1 inh: inactive; tim10-1 inh: inactive; PfHsp90 yeast 2: inactive; EBI2 antag: inactive; TIM10 inh: inactive

How did O=C(NCc1nc(-c2ccc(C(F)(F)F)cc2)no1)Nc1ccc(F)cc1F do in these assays?
SKKanGAS inh: inactive; tim23-1 inh: inactive; tim10-1 inh: inactive; PfHsp90 yeast 2: inactive; EBI2 antag: inactive; TIM10 inh: inactive

Results for O=C1c2ccccc2S(=O)(=O)c2cc(N3CCc4ccccc4C3)ccc21 ?
SKKanGAS inh: inactive; tim23-1 inh: inactive; tim10-1 inh: inactive; TIM10 inh: 44.2; TIM10 conf: inactive

Results for CCOC(=O)Nc1cccc(NC(=O)c2cc(OC)cc(OC)c2)c1 ?
SKKanGAS inh: inactive; tim23-1 inh: inactive; tim10-1 inh: inactive; PfHsp90 yeast 2: inactive; EBI2 antag: inactive; TIM10 inh: 41.3; TIM10 conf: inactive
